The source of these data is PubChem BioAssay (Tox21).

Records with an inconclusive call do not appear. Values without a mark were called inactive. Active and inactive are the calls of the source. Calls follow the shape of the dose curve; as a rule, active = well fitted cell-killing curve with a large enough effect in the repeat runs; inconclusive = weak or mixed curves, or effect the other way; inactive = flat fitted curve, though single readings scatter.
% is scaled to controls: 0 for no effect and ±100 for the full control effect.

The nature of this assay: qHTS assay to identify small molecule antagonists of the androgen receptor (AR) signaling pathway using the MDA cell line - cell viability counter screen (AID 743041; also: nearly all actives have a fitted effect of over 45% in size). As to conditions: MDA-kb2 viability, CellTiter-Fluor, 16 h, cells co-treated with R1881 androgen agonist; series mostly up to 70.3 µM; viability change, negative = cytotoxic: at the top concentration. An excerpt:
National Center for Advancing Translational Sciences [NCATS]
NIH Chemical Genomics Center [NCGC]
U.S. Environmental Protection Agency [EPA]
National Institutes of Environmental Health Sciences [NIEHS]
National Toxicology Program [NTP]
U.S. Food and Drug Administration [FDA]
Androgen receptor (AR), a nuclear hormone receptor, plays a critical role in AR-dependent prostate cancer and other androgen related diseases. Endocrine disrupting chemicals (EDCs) and their interactions with steroid hormone receptors like AR may cause disruption of normal endocrine function as well as interfere with metabolic homeostasis, reproduction, developmental and behavioral functions. To identify the compounds that inhibit AR signaling, MDA-kb2 AR-luc cell line (from ATCC, deposited by Wilson et al.) was used to screen the Tox21 10K compound library. MDA-kb2 AR-luc cell line is human breast carcinoma cell line that was stably transfected with a luciferase reporter gene under control of the MMTV promoter containing response elements for both androgen receptor (AR) and glucocorticoid receptor (GR). The cytotoxicity of the Tox21 compound library against the MDA-kb2 AR-luc cell line was tested in parallel by measuring the cell viability using CellTiter-Fluor assay (Promega, Madison, WI) in the same wells.
Tox21 Assay Protocol Summary:
MDA-kb2 AR-luc cells were dispensed at 3,000 cells/4 uL/well of culture medium into white wall/solid-bottom 1536-well plates using a Multidrop Combi (ThermoFisher Scientific, Waltham, MA) dispenser. After the assay plates were incubated at a 37C and 0% CO2 for 5 hr, 23 nL of compounds dissolved in DMSO, positive controls or DMSO only was transferred to the assay plate by a Pintool station (Kalypsys, San Diego, CA), followed by addition of 1 uL of agonist (R1881) in culture medium using a Bioraptr Flying Reagent Dispenser (FRD) workstation (Beckman Coulter, Indianapolis, IN, USA). The plates were incubated at a 37C and 0% CO2 for 16 h. After 15.5 h incubation, 1uL of CellTiter-Fluor reagent (Promega) was added using a Bioraptr FRD to each plate for measuring cytotoxicity. The fluorescence intensity was quantified on a ViewLux plate reader (PerkinElmer, Shelton, CT) following 30 min incubation at 37C and 0% CO2.
Consider `[O-][Cl+]O`, for which the “viability change, negative = cytotoxic” value was -1.41%.
On the same count and under the same terms, the figure for `O=Cc1ccc(Cl)cc1Cl` is -1.21% [at 95 µM]; for `CCOS(C)(=O)=O` it is 5.73% [at 95 µM]; for `Nc1nc(N)nc(N)n1` it is 11.1% [at 95 µM].
Consider `Cc1ccc(N)cc1C`, for which the “viability change, negative = cytotoxic” value was 2.47% [at 95 µM].
Regarding `CCCCc1c(C)nc(NCC)nc1OS(=O)(=O)N(C)C`, the “viability change, negative = cytotoxic” value was -1.66%.
Consider `C=CC[C@]1(O)CC[C@H]2[C@@H]3CCC4=CC(=O)CCC4=C3C=C[C@@]21C`, for which the “viability change, negative = cytotoxic” value was -5.31%.
With `CCc1ccc(C(=O)NN(C(=O)c2cc(C)cc(C)c2)C(C)(C)C)cc1`, the “viability change, negative = cytotoxic” value is 16.1%.
Take `O=C(N[C@H](c1ccccc1)[C@@H]1CN2CCC1CC2)c1c(Cl)ccc(C(F)(F)F)c1Cl`: the “viability change, negative = cytotoxic” value was -4.4% [at 95 µM].
Turning to `CN(N=O)c1ccc([N+](=O)[O-])cc1`, the “viability change, negative = cytotoxic” value is -2.3%.
In the case of `N#CCC#N`, the “viability change, negative = cytotoxic” value is -1.06%.
`CC(C)=CCOc1c2occc2cc2ccc(=O)oc12`: the “viability change, negative = cytotoxic” value was 9.17%.
As to `Oc1ccc(Cl)c(Cl)c1Cl`, the “viability change, negative = cytotoxic” value is 0.79% [at 95 µM].
`II`: the “viability change, negative = cytotoxic” value was 17.9%.
`CCCCCCCCCCOC(=O)c1ccccc1C(=O)OCCCCCCCCCC`: the “viability change, negative = cytotoxic” value is 3.56%.
With `CCOP(=O)(OCC)Oc1ccc([N+](=O)[O-])cc1`, the “viability change, negative = cytotoxic” value is -10.6% [at 95 µM].
Same read-out and setting: the figure for `Cn1cc[n+](C)c1` (tested in a mixture with another compound) is 17.8% [at 95 µM]; for `O=C(C(Cl)(Cl)Cl)C(Cl)(Cl)Cl` it is 4.85% [at 95 µM].
With `CN1C(=O)NC(=O)C(C)(C2=CCCCC2)C1=O` (stereo not given), the Potency entry is “inactive”.
As for `O=S1OC[C@@H]2[C@H](CO1)[C@]1(Cl)C(Cl)=C(Cl)[C@@]2(Cl)C1(Cl)Cl` (stereo not given in full), the “viability change, negative = cytotoxic” value was -7.15%.
In the case of `ClC=C(Cl)Cl`, the Potency entry is “inactive”.
As for `C=COC(C)=O`, the “viability change, negative = cytotoxic” value is -0.607% [at 95 µM].
Take `N#CCc1ccccc1`: the “viability change, negative = cytotoxic” value was -1.93% [at 95 µM].
Take `Cn1sc(Cl)cc1=O`: the Potency entry was “inactive”.
For `CCOC(=O)COc1cc(-c2nn(C)c(OC(F)F)c2Cl)c(F)cc1Cl`, the “viability change, negative = cytotoxic” value is -2.32%.
`CC(C)(CCl)C(=O)Cl`: the “viability change, negative = cytotoxic” value was 4.76%.
Take `CC(C)(Cl)[N+](=O)[O-]`: the “viability change, negative = cytotoxic” value is -14.5% [at 95 µM].
Regarding `CN1[C@@H]2CC[C@H]1CC(OC(=O)c1cc(Cl)cc(Cl)c1)C2` (stereo not given in full), the “viability change, negative = cytotoxic” value is 3.83%.
As to `O=C1C(Cl)C(CCl)CN1c1cccc(C(F)(F)F)c1` (stereo not given), the “viability change, negative = cytotoxic” value was -9.64%.
`[CH3][Sn]([CH3])([Cl])[Cl]`: the “viability change, negative = cytotoxic” value is 2.01%.
The same measure, in the same setting: the figure for `C=CC(=O)OC` is -0.21% [at 95 µM]; for `O=C(CCl)c1ccc(Cl)cc1Cl` it is -2.11%.
On the same count and under the same terms, the figure for `CCOP(=S)(OCC)SCSCC` is -0.179%; for `CN(C)c1ccc(N(C)C)cc1` it is -1.41%.
For the compound `COC(N)=O`, the “viability change, negative = cytotoxic” value was -1.81%.
As for `Cc1ccc2ccccc2c1`, the “viability change, negative = cytotoxic” value is -0.0925%.
In the case of `C[N+](C)(C)CCCl`, the “viability change, negative = cytotoxic” value was 8.12% [at 95 µM].
For the compound `CC/C(=N\OC/C=C/Cl)C1=C(O)CC(C2CCOCC2)CC1=O` (stereo not given), the “viability change, negative = cytotoxic” value was 1.98%.
Still for that read-out and setting: to `CCOc1nc(F)cc2nc(S(=O)(=O)Nc3c(Cl)cccc3Cl)nn12` belongs 3.55%.
As to `CCCCOC(=O)c1ccccc1C(=O)OCc1ccccc1`, the “viability change, negative = cytotoxic” value is -0.444%.
